# ChEMBL document CHEMBL1157539, “Thousands of chemical starting points for antimalarial lead identification” (Nature, 2010)
# Columns and labels:
# Type in all cases: functional
# [1] = tested on: Plasmodium falciparum; experiment: GSK_TCMDC: Inhibition of Plasmodium falciparum 3D7 in whole red blood cells, using parasite LDH activity as an index of growth. Test compounds present at 2uM
# [2] = tested on: Plasmodium falciparum; experiment: GSK_TCMDC: Inhibition of Plasmodium falciparum Dd2 in whole red blood cells, using parasite LDH activity as an index of growth. Test compounds present at 2uM
# [3] = tested on: HepG2; experiment: GSK_TCMDC: Percent inhibition of human HepG2 cell line. Test compounds present at 10uM.
Compound,Inhibition [1] [%],Inhibition [2] [%],Inhibition [3] [%]
COCc1cc(C)nc2sc(C(=O)Nc3cc(C(C)(C)C)ccc3O)c(N)c12,85,57,0
COc1c(C2CCN(CCCCNC(=O)c3ccc(-c4ccc(Cl)cc4)c(O)c3)CC2)ccc2c1CCCC2,100,99,91
CCNc1cc(C(=O)N[C@@H](Cc2ccccc2)[C@H](O)CNCC(C)C)cc(N2CCCC2=O)c1,98,97,16
CC(=O)N1CCC(C(=O)Nc2ccc(-c3cccc(-c4nc5cc(C(F)(F)F)ccc5[nH]4)c3)cc2)CC1,88,33,82
O=C(c1ccco1)c1cn(CCOc2ccccc2)c2ccccc12,98,10,5
CCCC(C)C(=O)N1CCOC(COCc2cccc(C(F)(F)F)c2)(c2ccc(Cl)cc2)C1 (stereo not drawn),97,91,2
O=C(Nc1cccc(C(F)(F)F)c1)N1CCOC(CCN2CCC3(CCc4ccccc43)CC2)(c2ccc(Cl)c(Cl)c2)C1 (stereo not drawn),99,70,31
CS(=O)(=O)NCCCNCc1cccc(-c2ccc(-c3nc4cc(C(F)(F)F)ccc4[nH]3)cc2)c1.O=C(O)C(F)(F)F,100,85,17
O=C(Nc1cccc(-c2csc(-c3nc4ccccc4[nH]3)c2)c1)c1ccoc1,96,67,36
COc1ccc(NC(=O)CCNc2cc(C)nc(Nc3ccccc3)n2)cc1.O=C(O)C(F)(F)F,92,15,0
Cc1cc(=O)c2cc(Oc3cccc(OC(F)(F)F)c3)ccc2[nH]1,90,80,9
O=C(/C=C/c1ccc(Cl)c(Cl)c1)NCCCCCCN1CCN(C(=O)Nc2cc(F)cc(F)c2)CC1,86,0,23
COc1ccc(NC(=O)NC2CCN(c3ccnc4cc(Cl)ccc34)CC2)cc1.O=C(O)C(F)(F)F,83,64,5
COc1ccc(Nc2nccc(NCCNC(=O)Nc3cc(C)ccc3C)n2)cc1,85,0,10
O=C(Nc1cccc([N+](=O)[O-])c1)Nc1cccc(C(F)(F)F)c1,92,81,0
CC1CCN(CCCNc2ccc(C(=O)Nc3ccc(C(F)(F)F)cc3)cc2[N+](=O)[O-])CC1,100,100,62
CC(=O)C=C1CC(=O)N(C[C@@H](O)[C@H]2O[C@@H]3OC(C)(C)O[C@@H]3[C@H]2O)c2ccccc2N1,90,2,0
CN1CCN(CCCNCc2cccc(-c3ccc(CNCCc4ccccc4)cc3)c2)CC1.O=C(O)C(F)(F)F,100,20,36
CN(C)c1ccc(CN2CCC(CNC(=O)c3cc(-c4cccc(F)c4)cs3)C2)cc1.O=C(O)C(F)(F)F (stereo not drawn),96,13,48
CCCNC(=O)c1ccnc(-c2ccc(CNC3Cc4ccccc4C3)cc2)c1.O=C(O)C(F)(F)F,92,21,24
Cc1[nH]c(C)c(-c2ccc(-c3ccc(OC(F)(F)F)cc3)nc2)c(=O)c1Cl,95,95,11

Compound,Inhibition [1] [%],Inhibition [2] [%],Inhibition [3] [%]
CSc1nnc2n(Cc3ccccc3)c(=O)c3c(n12)-c1ccccc1CC31CCCCC1,93,0,0
O=C(c1cc2nc3c(c(C(F)(F)F)n2n1)CCc1ccccc1-3)N1CCN2CCCC2C1 (stereo not drawn),94,3,0
COc1ccc2nccc([C@@H](O)CN3CCC(NCc4cc5ccccc5cn4)CC3)c2n1.O=C(O)C(=O)O,93,14,3
COc1ccc2nccc([C@@H](O)CN3CCC(NC(=O)c4cc5c(Cl)cc(Cl)cc5[nH]4)CC3)c2c1,100,98,22
Cc1c(C)n(C2CCCC2)c2ncnc(OC3CCN(CC(=O)NCC4CC4)CC3)c12,89,89,20
Cc1cc(Nc2nc(NCc3cccnc3)nc3ccccc23)n[nH]1,100,33,11
COc1cc2nc(NCCc3cccc(Cl)c3)nc(NCc3ccccc3)c2cc1OC,100,100,97
c1ccc(Oc2ccc(Nc3ccnc4cc(-c5ccc(CNCCN6CCOCC6)o5)ccc34)cc2)cc1,99,99,20
CC(C)(C)c1ccc2nccc(Nc3cccc(O)c3)c2c1,99,100,8
Cc1nc(-c2nc(NCc3ccccn3)ncc2-c2ccsc2)sc1C,92,87,0
COc1cc(SC)c(Br)cc1-c1nc2ccncc2[nH]1,91,9,5
Cc1c(CNCCCNc2nc3ccncc3[nH]2)sc(Br)c1Br.Cl,87,1,0
Cc1cccc(CC(=N)NCCCCCCNC(=N)Cc2cccc(C)c2)c1.Cl,97,97,12
Cc1cccc(Nc2nc(N[C@@H]3CCCNC3)nc3cc[nH]c(=O)c23)c1.O=C(O)C(F)(F)F,99,98,55
CCN(CC)CCN(Cc1ccc(-c2ccc(C(F)(F)F)cc2)cc1)C(=O)Cn1c(CCc2cc(F)cc(F)c2)nc(=O)c2ccccc21.O=C(O)C(O)C(O)C(=O)O,91,80,30
O=c1cc(NCCCNCc2cccc(I)c2)[nH]c2ccccc12,90,9,10
CC(C)Cc1cnc2nc(N)nc(N)c2c1.Cl,98,0,66
Cc1cc(O)c(-c2cccc(Oc3ccc(Cl)cc3)c2)c(C)n1,96,95,0
Cc1ccc(N(CCC(=N)N)Cc2ccccc2)cc1.Cl,96,95,6
COc1ccc2ncc(F)c(CCN3CCC(NCc4cc(C)c5c(c4)OCCO5)CC3)c2n1.Cl,100,67,20
O=C(Nc1cccc(OC2CCN(Cc3ccccc3)CC2)c1)c1ccc(Cl)c(Cl)c1.O=C(O)C(F)(F)F,100,45,16

Compound,Inhibition [1] [%],Inhibition [2] [%],Inhibition [3] [%]
COc1cc(Nc2ncc3c(C)nc(-c4cccc(Nc5ccc(CN6CCS(=O)(=O)CC6)cc5)c4)n3n2)cc(OC)c1OC,90,79,2
Cl.O=C(Nc1ccc2nccc(N3CCN4CCC[C@H]4C3)c2c1)c1ccc(Cl)c(Cl)c1,100,98,18
O=C(Nc1cccc(-c2ccc(-c3nc4cc(F)ccc4[nH]3)s2)c1)c1ccncc1,96,29,74
COc1ccc(CN2CCC(CNCc3cccc(-c4ccccc4)c3)CC2)cc1.O=C(O)C(F)(F)F,100,92,96
COc1cc2nc(N3CCC(CNC(=O)c4ccc(-c5ccc(C(=O)N(C)C)cc5)c(OCCO)c4)CC3)nc(N)c2cc1OC,96,18,10
Fc1ccc2[nH]c(-c3cccc(-c4cccc(CNCCN5CCNCC5)c4)c3)nc2c1.O=C(O)C(F)(F)F,94,4,18
O=C(O)C(F)(F)F.c1cc(CNCC2CCCO2)cc(-c2csc(-c3nc4ccccc4[nH]3)c2)c1 (stereo not drawn),91,6,5
CC(=O)c1ccc(N2CCN(C(=O)Nc3ccc(Cl)cc3)CC2)cc1,97,0,4
Clc1ccc(-c2cnc3ccc(NCCc4cccnc4)nn23)cc1,97,32,34
Cc1cccc2c3c([nH]c12)C1(CCN(Cc2ccccc2)CC1)NC(C(=O)NCc1ccccc1)C3 (stereo not drawn),81,8,0
[O-][s+]1nc(NCCCN(Cc2cccs2)c2ccccn2)c(NCc2ccccc2)n1 (stereo not drawn),92,25,10
O=C1NC(c2ccc(N3CCCCCC3)cc2)Nc2ccccc21 (stereo not drawn),96,96,19
Cc1cccc2nc(-c3cccc(-c4cccc(CNCCc5cccn5C)c4)c3)[nH]c12.O=C(O)C(F)(F)F,91,49,4
CN1CCC(NCc2cccc(-c3ccc(S(=O)(=O)NCCc4ccccn4)cc3)c2)CC1.O=C(O)C(F)(F)F,95,1,10
CCNc1cc(C(=O)N[C@@H](Cc2cccc(F)c2)[C@H](O)CNC(C)CCCC(C)C)cc(N2CCCCS2(=O)=O)c1.Cl (stereo partly drawn),98,97,0
CC1CCCCC1N(C)C1CCN(CCCNC(=O)C=Cc2cccc(C(F)(F)F)c2)CC1 (stereo not drawn),100,17,47
O=C(/C=C/c1ccc(Cl)c(Cl)c1)NCCCCCN1CCC(NC(=S)Nc2ccc(Cl)cc2Cl)CC1,99,47,53
CS(=O)(=O)O.FC(F)(F)COc1ccc(CNCCCCCCNCc2ccc(OCC(F)(F)F)c3ccccc23)c2ccccc12,100,93,99
COc1ccc(Cl)cc1N1CCN(CCCNC(=O)c2ccc(-c3nc4ccc(C(F)(F)F)cc4[nH]3)c(C)c2)CC1,95,14,6
